Experimental data from ChEMBL document CHEMBL4513216, “Probing the Open Global Health Chemical Diversity Library for Multistage-Active Starting Points for Next-Generation Antimalarials” (ACS Infect Dis, 2020).
Hit rate of the full screen: of about 65,000 compounds, about 2,100 (3.2%) showed an effect of 50% or more. The median lay at about -52%. The full list was thinned out, with strong results kept by preference.

These molecules were tested on Plasmodium falciparum (assay: Screen against P. falciparum Asexual Blood Stage (ABS), at 5uM). Conditions: tested at 5 uM.
Type: functional, Dd2

Structure (SMILES) | INHIBITION
CCn1nc2c(cc1=O)CN(Cc1nc(-c3cccs3)no1)CC2 | 20.5%
Cc1cc(-c2cnc(N3CCSCC3)nc2C(C)C)on1 | 63.8%
CCCC(=O)N1CC[C@@H]2[C@H](CC1)N(Cc1cccc(C)n1)CCS2(=O)=O | -82%
CN(C[C@@H]1CCC[C@@H]2CN(c3ncccn3)C[C@@H]21)C1CC1 | 17.5%
COc1ccc(CN2C[C@@H]3CN(Cc4cccnc4)CCO[C@@H]3C2)cc1 | -76.4%
CN(C)C(=O)Cn1c2c(ccc1=O)CCN(Cc1cnn(C)c1)CC2 | -39.8%
O=C1NCC2(CCCN(Cc3ccccc3OCCO)C2)O1 (stereo unspecified) | -55.2%
Cc1cc2c(cc1Cl)C=CC1(CCN(CC(=O)N3CCOCC3)CC1)O2 | 67.6%
Cc1cccc(C2(CNC(=O)CO)CCCC2)c1 | -108%
COCCN(CC1CC1)c1nc(CCN)nc2ccccc12 | 12.1%
Fc1cccc(C(NCc2ncc[nH]2)c2ccccc2)c1 (stereo unspecified) | 69.1%
OC1(CN2CCCCC2)CCN(c2ccc(C(F)(F)F)cn2)C1 (stereo unspecified) | 53.5%
O=C(NC1CC1)[C@@]12CCO[C@@H]1CCN(Cc1ccc3c(c1)OCO3)C2 | -28.1%
Cc1cccc(CN2C(=O)CCC23CCN(Cc2ccoc2)CC3)n1 | -81%
CCN(CCS(=O)(=O)c1ccc(Cl)cc1)Cc1ccc(OC)c(OC)c1 | -18.6%
O=C(NCCCSc1ccc(F)cc1)C1CCc2cn[nH]c2C1 (stereo unspecified) | -54.6%
CN1CCCC(CCCc2cccnc2)(C(N)=O)C1 (stereo unspecified) | -103%
Cc1nc(C)n(CC2CCCN(CC(=O)Nc3cccnc3)C2)n1 (stereo unspecified) | -133%
c1ccc(COc2cccc(CNC3CCc4ncnn4C3)c2)cc1 (stereo unspecified) | 24.8%
Cn1cc(C2CCCN2C(=O)CCCc2ccccn2)cn1 (stereo unspecified) | -94.3%
Cc1ccc(CN2CCN(c3nc4c(s3)c(C)nn4C)C(C)C2=O)cc1 (stereo unspecified) | 69.8%
Cc1n[nH]cc1CNC1CCN(c2ccccc2)CC1 | -20.1%
CN1CCCC[C@@H]2[C@H]1[C@@H](c1ccccc1)CCN2S(=O)(=O)N1CCCC1 | 52%
CCS(=O)(=O)N1CCc2cc(C(=O)NC)c(NCC3CC3)nc2CC1 | -28%
CCCN1CCc2nc(N3CCOCC3)nc(NC(C)C)c2C1 | -33.6%
CCc1ccc(CN2CCc3c(nnn3C)C2COC)cc1 (stereo unspecified) | -44.1%

Structure (SMILES) | INHIBITION
Cc1nn(C)cc1CN(C)C(=O)c1ccncc1 | -130%
Cc1nc[nH]c1CN1CCCC12CCN(c1nc3ccccc3s1)CC2 | 24.2%
Cc1cc(-c2nn(C)c(Cl)c2CN2CC[C@H](CO)[C@@H](O)C2)no1 | -69.4%
CN1CCC2(COCCN(Cc3ccc4c(c3)OCO4)C2)C1 (stereo unspecified) | -102%
CC(NC(=O)Nc1ccc(-c2csnn2)cc1)C(=O)NC(C)(C)C (stereo unspecified) | -94.8%
c1ncn(CC2CCCN(Cc3cn4ccsc4n3)C2)n1 (stereo unspecified) | -48.4%
CN(C)CCNC(=O)c1sccc1N(C)S(=O)(=O)c1ccc(Cl)cc1 | 64.2%
CNS(=O)(=O)c1cccc(C(C)NCc2ccc(F)c(F)c2)c1 (stereo unspecified) | 11.1%
CC(C)CN1C(=O)C[C@@H]2[C@@H]1CCN2Cc1cccc(C#N)c1 | -105%
CC(=O)N1CCC[C@@H](NCc2c[nH]c3ccccc23)[C@@H]1c1ccc(C)s1 | 14.4%
COCCNc1nc(C2CCCC2)nc2c1CCNCC2 | 54.1%
Cc1c(C)n(CC(O)CN2CCOCC2)c2c(Cl)cccc12 (stereo unspecified) | -15.7%
CC(=O)Nc1nc(C(=O)NCCOc2ccc(C)cc2)cs1 | -4.82%
CCn1ncc2c1C(COCC1CC1)CN(c1ccc(C)nn1)C2 (stereo unspecified) | 40.1%
O=C1NCCCc2[nH]c(Cc3cccc(Cl)c3)nc21 | -167%
CC(NC(=O)NC1CCN(Cc2ccncc2)CC1)c1ccc(F)cc1 (stereo unspecified) | -35.2%
CC(C)NC(=O)C1CN(Cc2ccc(F)cc2)CC12CCOCC2 (stereo unspecified) | -23.5%
CCc1cc(N(C)Cc2noc(CC(C)C)n2)ncn1 | -78.3%
COc1ccc(Oc2cncc(C3CCCN3C(C)=O)n2)cc1 (stereo unspecified) | -40.9%
O[C@H]1CC[C@@H](Cc2cc(-c3ccccc3)on2)O[C@@H]1CNCC1CC1 | 39.2%
C[C@@H]1CN(c2nc3c(cc2C(N)=O)CCC3)CC[C@@]1(O)C1CCC1 | -80.6%
CCc1nc(C)sc1CNC1CCN(Cc2ccccc2)C1 (stereo unspecified) | -2.57%
CC(C)CS(=O)(=O)Nc1ccc2c(c1)OCC(C)(C)C(=O)N2C | -28.6%
CCCC(=O)N(CCCN1CCOCC1)c1nc2c(Cl)cccc2s1 | -1.93%
Oc1ccc(Cl)cc1CNCc1ccccc1C(F)(F)F | 64.5%
